This is a sample that favours compounds with a hit; in the whole collection about 1.5% have one here.
MbtI inh: MbtI salicylate synthase inhibition. P9WFX0. purified MbtI enzyme, fluorescence intensity read-out. inhibition, % (no concentration beside the values). 100,000 tested, 0.89% active; in the data active means inhibition mostly above about 56%, no sharp cut-off; inactive means mostly below about 77%
Polio RdRp inh: poliovirus RNA polymerase inhibition | P03300 | 150,000 tested, 0.66% active | % elongation, % (compound at 16.7 µg/mL) | AID 588519 | poliovirus polymerase elongation, fluorescence polarization; stronger effect = lower value; in the data active means % elongation below about 90%
MenB inh: Mtb MenB enzyme inhibition | MenB enzyme assay, absorbance read-out | inhibition, % (no concentration beside the values) | 100,000 tested, 0.43% active; in the data active means inhibition above about 21%, passing the limit was not always enough
Target sequence (P9WNP5 whole entry, looked up): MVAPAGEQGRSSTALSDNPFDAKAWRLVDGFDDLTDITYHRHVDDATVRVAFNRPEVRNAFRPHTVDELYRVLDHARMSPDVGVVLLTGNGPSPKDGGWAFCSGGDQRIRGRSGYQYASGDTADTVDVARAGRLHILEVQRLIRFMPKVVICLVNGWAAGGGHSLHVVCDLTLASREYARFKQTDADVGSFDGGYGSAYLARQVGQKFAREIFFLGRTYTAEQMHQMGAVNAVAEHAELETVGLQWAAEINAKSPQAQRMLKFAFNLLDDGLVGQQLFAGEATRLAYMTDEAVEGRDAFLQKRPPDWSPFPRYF
Numbers stand for hits; n = inactive; x = not tested or not shown.

SMILES	MbtI inh	Polio RdRp inh	MenB inh
N#CCCS(=O)(=O)c1ccc(N)cc1	x	n	n
CC1CCCC(C)N1CC(C)(C)NS(=O)(=O)c1ccccc1 (stereo not given)	n	n	x
Cc1cccc(NC(=S)N(C2CCCCC2)C(C)c2ccco2)c1 (stereo not given)	n	n	n
Cc1ccc(C)n1-c1cc(Cl)ccc1C(=O)O	n	84	n
O=C(O)c1ccccc1-c1c2cc(Br)c(=O)cc-2oc2[c]([Hg])c(O)c(Br)cc12	104	n	n
Cc1occc1C(=O)NCc1ccccc1	n	n	55.9
CCCNC(=O)CN1Cc2ccccc2C1=O	n	n	n
CCCN(CCC)C(=O)Nc1cn(CC(C)C)c(=O)c2ccccc12	n	n	n
Cc1cc(C)nc(SCC(=O)OCC(=O)c2ccc3[nH]c(=O)[nH]c3c2)n1	n	n	n
CCOC(=O)c1cnc2ccccc2c1NCCc1ccccc1	n	n	n
O=C(CCc1n[nH]c(=O)[nH]c1=O)N/N=C/c1ccccc1	n	n	n
O=C(N1CCOCC1)N1CCN(c2ccccc2F)CC1	n	n	n
CC1SC(c2ccccc2)NC1=O (stereo not given)	90.6	n	n
Cc1c(C)n(Cc2ccc(F)cc2)c2ccc(C(=O)Nc3ccc(Cl)cc3)cc12	x	n	x
Cc1cc(C)n(-c2ccc(C(=O)NC(C)c3ccc(S(N)(=O)=O)cc3)cc2)n1 (stereo not given)	n	n	n
O=C(NCC1CCCO1)c1cnn2c(C(F)(F)F)cc(-c3ccccc3)nc12 (stereo not given)	n	n	n
O=C1CC(Cc2ccccc2)C(=O)N1Cc1ccco1 (stereo not given)	n	n	36
Cc1ccc(-n2ccnc2SCC(=O)NC(=O)C2COc3ccccc3O2)c(C)c1 (stereo not given)	n	n	n
O=C(COC(=O)c1ccc(Cl)s1)c1ccc2[nH]c(=O)[nH]c2c1	n	79	n
Cc1cc(C)c(O)c(N)c1	101.0	n	n
Clc1cccc(Cl)c1CSCc1cc2ccccc2o1	n	n	n
Cc1ccc(C(=O)Sc2nc(C)cc(C)n2)cc1	78	n	n
COC(=O)c1cc2sccc2n1CC(=O)Nc1ccc(C(C)C)cc1	n	n	n
Cc1cc(F)ccc1S(=O)(=O)Nc1ccc2oc3c(c2c1)C(=O)CC(C)(C)C3	n	n	n
Cc1ccc(NC(=O)Nc2cn(CC(C)C)c(=O)c3ccccc23)cc1N(C)C	x	73	x
SMILES	MbtI inh	Polio RdRp inh	MenB inh
CCN(c1ccccc1)S(=O)(=O)c1ccc(Cl)cc1	n	n	n
Cc1csc2ncc(C(=O)N(C)c3ccccc3)c(=O)n12	n	n	n
S=c1sc2ccccc2n1CN1CCN(c2ccccn2)CC1	n	n	n
C=CCN=C(N)SCc1nc2ccccc2c(=O)[nH]1	n	n	n
CCn1cc(C(=O)NCC23CC4CC(CC(C4)C2)C3)c(=O)c2ccc(C)nc21	n	n	n
CCOc1ccc(NC(=O)Cn2c(=O)n(CCCCCC(=O)NCc3ccccc3)c(=O)c3sccc32)cc1	x	n	x
CN(C)c1nc(Nc2ccccc2)nc(N(C)C)n1	n	n	n
O=C1Nc2ccccc2/C1=N\N1C(=O)/C(=C/c2ccccc2)N=C1c1ccccc1	x	88	n
COCCn1c(C)c(C(=O)O)sc1=S	n	n	n
NC1=NN=C(c2ccc3c(c2)OCCO3)CS1	n	n	n
Cc1ccccc1OCC(=O)Nc1sc2c(c1C(=O)NCc1ccco1)CCCC2	n	n	n
CC1SC(c2ccc3c(c2)OCO3)N(c2nc3ccccc3s2)C1=O (stereo not given)	n	n	n
COc1ccc(OCCNC(=O)c2nccnc2C(=O)O)cc1	n	n	n
Nn1c(SCC(=O)NCc2ccc3c(c2)OCO3)nnc1C1CC1	81.2	n	n
Cc1cccc(C)c1Nc1c(-c2ccccc2F)nc2cccc(C)n12	x	88	x
CCc1nn2c(=O)cc(COC(=O)c3ccc4c(c3)OCO4)nc2s1	x	n	x
CC(C)Cn1cc(NC(=O)N2CCN(c3cccc(C(F)(F)F)c3)CC2)c2ccccc2c1=O	x	n	x
COc1ccc(-c2nn(C)c3sc(C(=O)NCC4(c5ccccc5)CCCC4)cc23)cc1OC	n	n	n
Cc1ccc(Cl)cc1NC(=O)Nc1cn(CC(C)C)c(=O)c2ccccc12	x	69.0	x
Cc1cc(C)c2oc(-c3cc(N)cc(C)c3O)nc2c1	n	n	n
O=C(COC(=O)c1ccc2c(=O)n3c(nc2c1)CCCCC3)c1ccc(S(=O)(=O)N2CCCCC2)cc1	n	n	n
COc1ccccc1CC(=O)Nc1cccc(NC(C)=O)c1	x	n	n
C=CCN1C(=O)C2C(C(=O)NCc3ccccc3)C3C=CC2(O3)C1C(=O)NC(C)(C)C (stereo not given)	n	n	n
CC(Sc1nnc(-c2ccc3c(=O)n4c(nc3c2)CCCCC4)o1)C(=O)Nc1ccc(F)cc1 (stereo not given)	n	n	n
CN(CC(=O)O)Cc1cccnc1	n	n	26
SMILES	MbtI inh	Polio RdRp inh	MenB inh
CCCCn1c2c(c(=O)n(C)c1=O)C(c1ccc(OC)cc1)C(NC(=O)c1ccccc1)C(=O)N2 (stereo not given)	n	n	n
CCCCc1c(C(=O)O)cccc1C(=O)O	n	n	26.6
Cn1ccnc1C(=O)c1cccnc1	n	n	x
CCn1c(N)c(C(=O)NC)sc1=S	86.7	n	n
COc1cc(/C=C2/C(=N)N3C(=NC2=O)SN=C3S(=O)(=O)C(C)C)cc(Cl)c1OC(=O)c1ccco1	n	n	n
Cc1ccc(C)c(N2CCN(C(=O)NC3CCCCC3)CC2)c1	n	n	n
Cc1ccccc1NC(=O)c1sc(N)c(C(N)=O)c1C	87.2	n	n
COc1ccc2c(c1)c1ncn(CCN3CCN(Cc4ccccc4)CC3)c(=O)c1n2C	n	n	n
CCc1cc2c(=O)n(-c3ccccc3)c(SCC(=O)c3ccccc3)nc2s1	n	n	n
CNCc1ccccc1F	n	n	n
Cc1c(C(=O)OCC(N)=O)sc2nc(-c3cccs3)cc(C(F)(F)F)c12	n	n	n
CCOC(=O)C1CCCN(Cn2nnn(-c3ccc(OC)cc3)c2=S)C1 (stereo not given)	63	79	n
OC(CN1CCOCC1)c1ccc2cc[nH]c2c1 (stereo not given)	n	n	n
CC(C)=NNC(=O)CNc1ccccc1Cl	n	n	n
O=C(Cn1cnc2ccccc2c1=O)N1CCc2ccccc21	n	n	n
COC(=O)C(C#N)=C(SC)SC	82.8	n	n
CC(C)NC1CCC(C(C)(C)C)CC1 (stereo not given)	n	n	n
CCCCC1(O)CC(C)(C)N([O])C(C)(C)C1	n	n	43.8
Cn1nc(C(=O)NCc2cccc(Cl)c2)c2c1-c1ccccc1SC2	x	n	x
NC(=S)N/N=C/c1ccc(N2CCOCC2)s1	89.1	n	n
CCCCNc1ccccc1C(=O)O	n	n	n
NC(=O)Cc1csc(N)n1	n	n	n
Cc1c(CCNC(=O)c2cc(S(=O)(=O)N(C)C)c(Cl)cc2Cl)c2ccccc2n1C	x	89	n
COc1ccc2sc(N(Cc3cccnc3)C(=O)c3ccc4c(c3)OCCO4)nc2c1	x	n	x
